According to PubChem BioAssay:
For part of these data: Measured potencies and affinities stand elsewhere. Calls of active or inactive are those of the source.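 Rule for the calls, unless noted: active = calcium signal cut by more than 3 SD below the full-agonist control yet still positive, in both repeats and the earlier primary screen; inactive = the rest.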

Experiments:
[1] = test system: TRPC4 beta (transient receptor potential cation channel C4), mouse; test: activators of mouse TRPC4 channel, confirmation, cell-based, Fluo4 calcium, HEK293 TRPC4beta/mu-opioid, duplicates, 10 µM (AID 2426;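 active = fluorescence ratio normalized to control raised more than 50% in primary screen plus both repeat runs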); settings: Fluo4 calcium fluorescence, at 10 µM; stronger effect = higher value
[2] = test system: transient receptor potential cation channel C4 beta (TRPC4), mouse; test: activators of mouse TRPC4 channel, confirmation, cell-based, second round, Fluo4, HEK293 TRPC4beta/mu-opioid, 1 µM (AID 2461;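 active = primary screen active and over 50% activation in each of two duplicate runs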); settings: Fluo4 calcium fluorescence, at 1 µM; stronger effect = higher value
[3] = test system: TRPC4 (transient receptor potential cation channel C4 beta), mouse; test: positive allosteric modulators of mouse TRPC4, confirmation, cell-based, second round, Fluo-4, HEK293 TRPC4beta/mu-opioid, 1 µM (AID 2554;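 active = primary screen hit whose fluorescence ratio, in both repeats, exceeds the weak agonist control mean by 3 SD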); settings: DAMGO EC20, Fluo-4 calcium flux, at 1 µM; stronger effect = higher value
[4] = test system: TRPC4 beta (transient receptor potential cation channel C4), mouse; test: positive allosteric modulators of mouse TRPC4, confirmation, cell-based, Fluo-4, HEK293 TRPC4beta/mu-opioid (AID 2555;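 active = primary screen hit whose calcium fluorescence ratio, in both repeats, exceeds the weak agonist control mean by 3 SD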); settings: DAMGO EC20, Fluo-4 calcium flux, at 10 µM; stronger effect = higher value
[5] = molecular target: Short transient receptor potential channel 4 (Mus musculus) (UniProt Q9QUQ5); test: inhibitors of mouse TRPC4 channel, confirmation, cell-based, Fluo4, HEK293 TRPC4beta/mu-opioid (AID 2636); settings: DAMGO, Fluo4 calcium flux, at 10 µM; stronger effect = higher value
Sequence of Short transient receptor potential channel 4 (Mus musculus) (Q9QUQ5 whole entry, looked up): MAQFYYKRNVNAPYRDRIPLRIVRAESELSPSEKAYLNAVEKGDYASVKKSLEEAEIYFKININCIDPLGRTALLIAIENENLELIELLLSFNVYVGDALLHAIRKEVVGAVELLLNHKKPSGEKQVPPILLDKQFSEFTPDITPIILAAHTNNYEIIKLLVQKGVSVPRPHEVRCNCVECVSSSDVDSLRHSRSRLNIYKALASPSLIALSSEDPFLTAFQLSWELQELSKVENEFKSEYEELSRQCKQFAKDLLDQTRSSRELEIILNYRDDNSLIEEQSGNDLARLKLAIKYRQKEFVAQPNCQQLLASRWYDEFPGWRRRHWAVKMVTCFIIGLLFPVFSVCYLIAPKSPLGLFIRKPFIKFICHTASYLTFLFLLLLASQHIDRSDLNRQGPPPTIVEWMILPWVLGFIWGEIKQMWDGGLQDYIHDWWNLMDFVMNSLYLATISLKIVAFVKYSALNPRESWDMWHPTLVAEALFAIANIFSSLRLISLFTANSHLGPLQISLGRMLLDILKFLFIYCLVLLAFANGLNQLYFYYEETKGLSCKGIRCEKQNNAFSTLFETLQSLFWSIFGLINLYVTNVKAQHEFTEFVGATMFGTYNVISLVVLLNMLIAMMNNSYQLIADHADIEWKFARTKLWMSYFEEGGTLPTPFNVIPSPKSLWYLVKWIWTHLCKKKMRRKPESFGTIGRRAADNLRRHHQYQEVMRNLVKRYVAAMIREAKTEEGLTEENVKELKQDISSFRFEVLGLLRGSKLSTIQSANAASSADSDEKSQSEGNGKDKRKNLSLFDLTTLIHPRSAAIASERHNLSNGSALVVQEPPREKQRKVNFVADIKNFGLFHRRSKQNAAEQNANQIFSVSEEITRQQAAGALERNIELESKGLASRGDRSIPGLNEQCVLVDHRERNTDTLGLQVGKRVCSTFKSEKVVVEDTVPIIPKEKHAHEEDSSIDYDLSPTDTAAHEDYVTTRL

[6] = molecular target: Short transient receptor potential channel 4 (Mus musculus) (UniProt Q9QUQ5); test: inhibitors of mouse TRPC4 channel, confirmation, cell-based, second round, Fluo4, HEK293 TRPC4beta/mu-opioid, 1 µM (AID 2637;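 active = calcium signal ratio cut to more than 3 SD under the fully stimulated control mean yet still positive, in both repeats and the primary screen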); settings: Fluo4 calcium flux, DAMGO, at 1 µM; stronger effect = higher value
[7] = molecular target: Short transient receptor potential channel 4 (Mus musculus) (UniProt Q9QUQ5); test: mouse TRPC4 channel activators, dose response, cell-based, HEK293 TRPC4/mu-opioid, Fluo-4 calcium (AID 434937;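 active = primary screen activator hit with a dose response curve and TRPC4 channel activation at any tested dose; inactive = no activation, no dose response, or not a primary hit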)
[8] = molecular target: Short transient receptor potential channel 4 (Mus musculus) (UniProt Q9QUQ5); test: TRPC4 positive allosteric modulators, dose response, cell-based, HEK293 TRPC4/mu-opioid, Fluo-4 calcium, EC20 DAMGO (AID 434941;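 active = earlier screen potentiator hit that boosts the TRPC4 ion channel at some dose, with a dose response; inactive = no potentiation, no dose response, or not a prior hit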;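 note: calcium entry triggered by an EC20 dose of DAMGO at the co-expressed mu-opioid receptor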)
[9] = molecular target: Short transient receptor potential channel 4 (Mus musculus) (UniProt Q9QUQ5); test: mouse TRPC4 channel inhibitors, dose response, cell-based, HEK293 TRPC4/mu-opioid, Fluo-4 calcium (AID 434942;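 active = primary screen inhibitor hit that blocks the TRPC4 channel at some tested dose, yielding a dose curve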)
[10] = molecular target: Short transient receptor potential channel 6 (Mus musculus) (UniProt Q61143); test: inhibition of mouse TRPC6 channel, confirmation, selectivity assay for TRPC4 inhibitor project, cell-based, HEK293, membrane potential dye, duplicate (AID 434948;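 active = active in primary screen and both duplicates, each dropping signal beyond three positive-control SD with fluorescence still positive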); settings: HEK293 TRPC6, membrane potential dye fluorescence, at 10 µM, stimulated with maximal-effect acetylcholine; stronger effect = higher value
Sequence of Short transient receptor potential channel 6 (Mus musculus) (Q61143 whole entry, looked up): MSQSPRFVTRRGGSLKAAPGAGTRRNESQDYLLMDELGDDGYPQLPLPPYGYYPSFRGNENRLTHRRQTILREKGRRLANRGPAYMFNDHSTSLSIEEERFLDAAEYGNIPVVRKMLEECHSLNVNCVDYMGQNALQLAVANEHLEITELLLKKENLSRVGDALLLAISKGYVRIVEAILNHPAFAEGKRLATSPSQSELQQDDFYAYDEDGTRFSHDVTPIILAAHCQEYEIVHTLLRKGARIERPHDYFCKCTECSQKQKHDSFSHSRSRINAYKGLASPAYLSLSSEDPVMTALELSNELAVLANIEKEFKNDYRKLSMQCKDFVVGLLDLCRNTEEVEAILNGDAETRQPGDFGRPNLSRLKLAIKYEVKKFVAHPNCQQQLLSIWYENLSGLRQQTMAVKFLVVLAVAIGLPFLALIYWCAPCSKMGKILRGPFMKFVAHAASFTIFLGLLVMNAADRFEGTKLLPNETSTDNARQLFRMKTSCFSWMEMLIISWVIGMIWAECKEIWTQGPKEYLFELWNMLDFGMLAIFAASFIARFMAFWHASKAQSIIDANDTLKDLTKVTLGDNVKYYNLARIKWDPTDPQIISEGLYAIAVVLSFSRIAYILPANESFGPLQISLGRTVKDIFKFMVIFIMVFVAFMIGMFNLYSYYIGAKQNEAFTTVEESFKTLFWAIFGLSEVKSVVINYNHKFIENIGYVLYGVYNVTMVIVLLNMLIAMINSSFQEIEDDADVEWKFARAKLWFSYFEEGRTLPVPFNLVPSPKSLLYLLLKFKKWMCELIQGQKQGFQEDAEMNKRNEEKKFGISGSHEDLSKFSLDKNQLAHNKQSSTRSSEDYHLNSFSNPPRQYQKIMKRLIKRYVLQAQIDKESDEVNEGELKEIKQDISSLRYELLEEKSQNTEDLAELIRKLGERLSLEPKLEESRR

[11] = molecular target: Short transient receptor potential channel 6 (Mus musculus) (UniProt Q61143); test: activation of mouse TRPC6 channel, confirmation, selectivity assay for TRPC4 activator project, cell-based, HEK293, membrane potential dye, duplicate (AID 434950;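 active = membrane potential signal rise above negative control mean plus 3 SD in both duplicates, also active in the earlier TRPC4 screen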); settings: HEK293 TRPC6, membrane potential fluorescence, at 10 µM; stronger effect = higher value
[12] = molecular target: Short transient receptor potential channel 6 (Mus musculus) (UniProt Q61143); test: TRPC6 potentiation by TRPC4 potentiator hits, confirmation, selectivity assay for TRPC4 potentiator project, HEK293 cells, membrane potential dye, duplicate (AID 434952;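 active = compound raising the membrane signal above positive-control mean plus 3 SD in both repeats, and a primary screen hit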); settings: HEK293 TRPC6, membrane potential dye fluorescence, at 10 µM, maximal acetylcholine added after compound; stronger effect = higher value
[13] = molecular target: Short transient receptor potential channel 4 (Mus musculus) (UniProt Q9QUQ5); test: calcium flux activators in TRPC4/5HT1a cells, counter-screen for TRPC4 activator project, cell-based, second counter screen, HEK293 TRPC4/5HT1a, Fluo-4 (AID 434977;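 active = calcium signal rise above buffer-control mean plus 5 SD in both duplicates, and also a hit in the primary screen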); settings: Fluo-4 calcium flux, at 10 µM; stronger effect = higher value
[14] = calcium flux inhibitors in TRPC4/5HT1a cells, confirmation, counter-screen for TRPC4 inhibitor project, cell-based, second counter screen, HEK293 TRPC4/5HT1a, Fluo-4 (AID 434978;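 active = primary screen active whose calcium signal fell more than 3 SD beyond the full-serotonin control mean in both duplicate plates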;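 for outcome: serotonin given first at submaximal then at maximal dose after compound preincubation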); settings: Fluo-4 calcium flux, at 10 µM, serotonin added to trigger calcium flux; stronger effect = higher value
[15] = test system: TRPC4 (mouse), co-expressed with 5HT1a in HEK293; test: calcium flux potentiators in TRPC4/5HT1a cells, confirmation, counter-screen for TRPC4 potentiator project, cell-based, second counter screen, HEK293 TRPC4/5HT1a, Fluo-4 (AID 434979;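 active = signal rise over 3 SD above mean of control wells given weak agonist, in both repeats and first screen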); settings: Fluo-4 calcium flux, at 10 µM, serotonin added at its EC20 dose; stronger effect = higher value
[16] = calcium flux activation in mu-opioid HEK293 cells, confirmation, counter-screen for TRPC4 activator project, cell-based, HEK293 mu-opioid receptor line (AID 449723;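 active = hit in primary screen, with calcium signal over 5 SD above buffer well mean in both duplicates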;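 note: counter screen cells carry the mu-opioid receptor alone and lack TRPC4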); settings: Fluo-4 calcium fluorescence, at 10 µM; stronger effect = higher value
[17] = calcium flux enhancement in mu-opioid HEK293 cells, confirmation, counter-screen for TRPC4 allosteric potentiator project, cell-based, HEK293 mu-opioid receptor line (AID 449724;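 active = calcium signal rise more than 3 SD above the low-dose agonist control mean, in both duplicate plates and the primary screen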); settings: Fluo-4 calcium flux, at 10 µM, compound added before EC20 DAMGO stimulus; stronger effect = higher value

O/N=C/c1cn(-c2ccccc2)nc1-c1ccc2c(c1)OCCO2
inactive: outcome [1] | outcome [2] | outcome [3] | outcome [5] | outcome [6] | outcome [7] | outcome [8] | outcome [9] | outcome [10] | outcome [11] | outcome [12] | outcome [13] | outcome [14] | outcome [16] | outcome [17]
active: potentiation [4] 16% | potentiation [15] 29.3%

C/C(=N\NC(=O)COc1ccc(C)cc1C(C)C)c1ccc(-n2ccnc2)cc1
inactive: outcome [1] | outcome [2] | outcome [3] | outcome [4] | outcome [5] | outcome [6] | outcome [7] | outcome [8] | outcome [9] | outcome [10] | outcome [11] | outcome [12] | outcome [13] | outcome [14] | outcome [16] | outcome [17]
active: potentiation [15] 10.4%

CCc1cc(=O)oc2c(CNCc3ccccc3F)c(O)c(Cl)cc12
inactive: outcome [1] | outcome [2] | outcome [3] | outcome [4] | outcome [5] | outcome [6] | outcome [7] | outcome [8] | outcome [9] | outcome [10] | outcome [11] | outcome [12] | outcome [13] | outcome [14] | outcome [15] | outcome [16] | outcome [17]

O=C(COc1ccccc1-c1ccccc1)NCc1ccco1
inactive: outcome [1] | outcome [2] | outcome [3] | outcome [4] | outcome [5] | outcome [6] | outcome [7] | outcome [8] | outcome [9] | outcome [10] | outcome [11] | outcome [12] | outcome [13] | outcome [14] | outcome [15] | outcome [16] | outcome [17]

CCOc1ccc(CN2CCCC(CNC(=O)c3ccc(F)cc3)C2)cc1CO (stereo not given)
inactive: outcome [1] | outcome [2] | outcome [3] | outcome [4] | outcome [5] | outcome [6] | outcome [7] | outcome [8] | outcome [9] | outcome [10] | outcome [11] | outcome [12] | outcome [13] | outcome [14] | outcome [15] | outcome [16] | outcome [17]

CCCC(=O)N/C(N)=N/c1nc(C)c2ccccc2n1
active: potentiation [3] 9% | potentiation [15] 10%
inactive: outcome [1] | outcome [2] | outcome [4] | outcome [5] | outcome [6] | outcome [7] | outcome [8] | outcome [9] | outcome [10] | outcome [11] | outcome [12] | outcome [13] | outcome [14] | outcome [16] | outcome [17]

COc1ccccc1CC(=O)N1CCN(S(=O)(=O)c2ccccc2)CC1
inactive: outcome [1] | outcome [2] | outcome [3] | outcome [5] | outcome [6] | outcome [7] | outcome [8] | outcome [9] | outcome [10] | outcome [11] | outcome [12] | outcome [13] | outcome [14] | outcome [16] | outcome [17]
active: potentiation [4] 24% | potentiation [15] 44.4%

CCOC(=O)COc1cc(-n2c(=S)[nH]c3ccccc3c2=O)c(Cl)cc1Cl
active: potentiation [3] 8% | potentiation [4] 21%
inactive: outcome [1] | outcome [2] | outcome [5] | outcome [6] | outcome [7] | outcome [8] | outcome [9] | outcome [10] | outcome [11] | outcome [12] | outcome [13] | outcome [14] | outcome [15] | outcome [16] | outcome [17]

CCC(C(=O)Nc1ccccc1OC)n1c(C(=O)OC)cc2ccsc21 (stereo not given)
active: potentiation [4] 17% | potentiation [15] 75.5%
inactive: outcome [1] | outcome [2] | outcome [3] | outcome [5] | outcome [6] | outcome [7] | outcome [8] | outcome [9] | outcome [10] | outcome [11] | outcome [12] | outcome [13] | outcome [14] | outcome [16] | outcome [17]

CCN(CC)CCn1c(=N)n(CC(O)COc2cccc(C)c2)c2ccccc21 (stereo not given)
inactive: outcome [1] | outcome [2] | outcome [3] | outcome [4] | outcome [6] | outcome [7] | outcome [8] | outcome [9] | outcome [10] | outcome [11] | outcome [12] | outcome [13] | outcome [15] | outcome [16] | outcome [17]
active: inhibition [5] 88% | inhibition [14] 6.72%

CCCN1CCC(NC(=O)Cc2cccc(C)c2)CC1
inactive: outcome [1] | outcome [2] | outcome [3] | outcome [4] | outcome [5] | outcome [6] | outcome [7] | outcome [8] | outcome [9] | outcome [10] | outcome [11] | outcome [12] | outcome [13] | outcome [14] | outcome [15] | outcome [16] | outcome [17]

CCOC(=O)c1cnc(-n2nc(C)cc2C)nc1NC1CCCCC1
active: potentiation [15] 26.3%
inactive: outcome [1] | outcome [2] | outcome [3] | outcome [4] | outcome [5] | outcome [6] | outcome [7] | outcome [8] | outcome [9] | outcome [10] | outcome [11] | outcome [12] | outcome [13] | outcome [14] | outcome [16] | outcome [17]

CCN(CCO)Cc1csc2ccc(Br)cc12
inactive: outcome [1] | outcome [2] | outcome [4] | outcome [5] | outcome [6] | outcome [7] | outcome [8] | outcome [9] | outcome [10] | outcome [11] | outcome [12] | outcome [13] | outcome [14] | outcome [15] | outcome [16] | outcome [17]
active: potentiation [3] 12%

Clc1ccc(Cl)c(OCCCCN2CCNCC2)c1
active: potentiation [4] 13% | potentiation [15] 6.61%
inactive: outcome [1] | outcome [2] | outcome [3] | outcome [5] | outcome [6] | outcome [7] | outcome [8] | outcome [9] | outcome [10] | outcome [11] | outcome [12] | outcome [13] | outcome [14] | outcome [16] | outcome [17]

O=C(CN1CCCCC1)Nc1ccccc1Oc1ccccc1
inactive: outcome [1] | outcome [2] | outcome [3] | outcome [4] | outcome [6] | outcome [7] | outcome [8] | outcome [9] | outcome [11] | outcome [12] | outcome [13] | outcome [15] | outcome [16] | outcome [17]
active: inhibition [5] 92% | inhibition [10] 33.5% | inhibition [14] 31.5%
